Experimental findings from article PMC7862700, “An all-to-all approach to the identification of sequence-specific readers for epigenetic DNA modifications on cytosine” are described below.

What all share (assay): DAPPL (digital affinity profiling via proximity ligation, sequencing); 10 mM Tris-HCl pH 7.5, 50 mM NaCl, 1 mM DTT, 4% glycerol, room temperature, 30 min; GST-TFs on glutathione beads, 16-mer random dsDNA library, 0.1% formaldehyde crosslink after washing; high values mean tight binding
Conditions in all cases: protein: recombinant; tags: N-terminal GST; dsDNA, one strand shown

For assay [1], the target named is T1, FLI1 (Homo sapiens, UniProt Q01543 1-452).
T1 sequence: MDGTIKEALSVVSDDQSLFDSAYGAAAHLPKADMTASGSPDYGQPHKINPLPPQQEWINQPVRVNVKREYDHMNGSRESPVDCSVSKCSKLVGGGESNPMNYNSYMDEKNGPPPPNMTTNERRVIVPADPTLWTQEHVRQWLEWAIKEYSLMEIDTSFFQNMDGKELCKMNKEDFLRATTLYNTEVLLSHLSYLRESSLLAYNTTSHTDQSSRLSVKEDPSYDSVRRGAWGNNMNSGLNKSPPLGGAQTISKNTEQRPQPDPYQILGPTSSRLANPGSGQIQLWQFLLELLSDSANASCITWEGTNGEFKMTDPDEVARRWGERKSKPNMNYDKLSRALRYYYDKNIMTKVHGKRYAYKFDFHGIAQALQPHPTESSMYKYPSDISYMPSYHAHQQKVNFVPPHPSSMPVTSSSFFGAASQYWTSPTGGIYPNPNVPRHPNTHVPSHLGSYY
In short, it runs like this:
(§1)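 Pools of DNA-barcoded human transcription factors, expressed in yeast as GST fusions on glutathione beads and combined with a tag-only sample, were incubated with 200 nmole of a 16-mer random double-stranded DNA library. Incubation took 30 min at room temperature in Tris/NaCl/DTT/glycerol buffer and was followed by washing, 0.1% formaldehyde crosslinking, proximity ligation (BsaI/T4 ligase, 1 h, 37 °C), PCR amplification and sequencing on an Illumina NextSeq500. Binding signal is the ratio of a hexamer's read frequency for a factor to its frequency for the tag-only sample.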

Assay [2] concerns the target T2, ELK1 (Homo sapiens, UniProt P19419 1-428).
T2 sequence: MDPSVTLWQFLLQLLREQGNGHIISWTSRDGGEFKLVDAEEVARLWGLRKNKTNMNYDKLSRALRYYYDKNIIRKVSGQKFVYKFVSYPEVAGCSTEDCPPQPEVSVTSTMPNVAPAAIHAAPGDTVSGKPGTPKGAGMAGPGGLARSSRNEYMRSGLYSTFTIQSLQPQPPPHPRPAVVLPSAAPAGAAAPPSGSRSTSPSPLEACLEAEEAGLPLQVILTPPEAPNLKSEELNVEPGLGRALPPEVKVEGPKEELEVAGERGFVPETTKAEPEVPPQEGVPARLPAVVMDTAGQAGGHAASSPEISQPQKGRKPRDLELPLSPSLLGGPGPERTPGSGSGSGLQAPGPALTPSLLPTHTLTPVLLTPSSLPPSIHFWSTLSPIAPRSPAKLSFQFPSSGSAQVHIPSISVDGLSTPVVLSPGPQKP
In short, it runs like this:
as §1

The target of assay [3] is T3, GABPA (Homo sapiens, UniProt Q06546 1-454).
T3 sequence: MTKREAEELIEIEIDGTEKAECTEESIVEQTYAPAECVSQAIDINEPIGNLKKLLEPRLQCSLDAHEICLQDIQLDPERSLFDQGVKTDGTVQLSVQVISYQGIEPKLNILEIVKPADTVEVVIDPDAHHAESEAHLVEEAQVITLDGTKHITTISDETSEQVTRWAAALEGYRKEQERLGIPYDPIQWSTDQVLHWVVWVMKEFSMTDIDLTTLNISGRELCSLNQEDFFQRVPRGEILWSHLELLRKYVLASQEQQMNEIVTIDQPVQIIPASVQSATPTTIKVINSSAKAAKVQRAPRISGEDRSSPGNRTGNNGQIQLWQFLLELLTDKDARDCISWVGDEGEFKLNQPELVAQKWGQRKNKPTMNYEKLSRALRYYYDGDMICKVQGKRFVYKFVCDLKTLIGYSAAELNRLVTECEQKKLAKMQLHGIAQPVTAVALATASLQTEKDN
In short, it runs like this: as §1

For assay [4], the target named is T4, ERG (Homo sapiens, UniProt P11308 1-479).
T4 sequence: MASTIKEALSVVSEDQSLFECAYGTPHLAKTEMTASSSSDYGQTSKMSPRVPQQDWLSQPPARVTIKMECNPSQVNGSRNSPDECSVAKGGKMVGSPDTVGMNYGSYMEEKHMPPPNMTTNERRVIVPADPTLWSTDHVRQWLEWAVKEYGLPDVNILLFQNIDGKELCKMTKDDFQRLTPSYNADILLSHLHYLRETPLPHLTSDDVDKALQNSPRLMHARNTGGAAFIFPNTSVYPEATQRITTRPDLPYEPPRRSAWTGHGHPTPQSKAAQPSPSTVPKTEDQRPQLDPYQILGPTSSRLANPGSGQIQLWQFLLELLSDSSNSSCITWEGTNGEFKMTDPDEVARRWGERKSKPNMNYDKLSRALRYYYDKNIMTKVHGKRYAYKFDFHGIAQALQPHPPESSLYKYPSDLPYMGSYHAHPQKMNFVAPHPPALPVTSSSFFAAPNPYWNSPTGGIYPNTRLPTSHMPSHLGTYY
In short, it runs like this:
as §1

Assay [5] concerns the target ELF1 (Homo sapiens, UniProt P32519 1-619). In short, it runs like this: as §1
The target in assay [6] is T5, EHF (Homo sapiens, UniProt Q9NZC4 1-300).
T5 sequence: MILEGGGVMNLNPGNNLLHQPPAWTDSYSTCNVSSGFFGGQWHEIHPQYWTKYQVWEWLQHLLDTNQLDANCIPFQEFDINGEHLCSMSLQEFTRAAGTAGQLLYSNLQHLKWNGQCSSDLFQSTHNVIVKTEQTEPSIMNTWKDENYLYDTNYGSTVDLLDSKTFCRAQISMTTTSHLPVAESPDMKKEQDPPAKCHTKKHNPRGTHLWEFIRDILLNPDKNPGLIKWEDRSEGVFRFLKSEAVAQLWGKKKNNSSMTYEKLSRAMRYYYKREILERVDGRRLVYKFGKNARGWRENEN
In short, it runs like this:
as §1

Assay [7] deals with SPIB (Homo sapiens, UniProt Q01892 1-262). In short, it runs like this: as §1
Assay [8] deals with T6, FEV (Homo sapiens, UniProt Q99581 1-238).
T6 sequence: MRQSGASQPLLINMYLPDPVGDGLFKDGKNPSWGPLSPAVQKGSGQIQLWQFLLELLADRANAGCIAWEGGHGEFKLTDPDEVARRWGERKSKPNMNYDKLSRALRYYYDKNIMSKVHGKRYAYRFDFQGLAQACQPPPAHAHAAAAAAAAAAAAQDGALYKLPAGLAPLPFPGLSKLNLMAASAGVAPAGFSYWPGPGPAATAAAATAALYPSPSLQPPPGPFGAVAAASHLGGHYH
In short, it runs like this: as §1

Assay [9] addresses ETV5 (Homo sapiens, UniProt P41161 1-510). In short, it runs like this:
as §1

The target in assay [10] is T7, SPIC (Homo sapiens, UniProt Q8N5J4 1-248).
T7 sequence: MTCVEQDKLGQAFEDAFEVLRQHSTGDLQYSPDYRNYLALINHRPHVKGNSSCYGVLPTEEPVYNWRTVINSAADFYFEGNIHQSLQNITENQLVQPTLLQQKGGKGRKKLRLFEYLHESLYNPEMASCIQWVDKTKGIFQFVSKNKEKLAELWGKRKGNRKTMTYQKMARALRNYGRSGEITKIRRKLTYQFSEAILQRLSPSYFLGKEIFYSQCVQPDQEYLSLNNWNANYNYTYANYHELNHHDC
In short, it runs like this:
as §1

Assay [11] has as its target ELF4 (Homo sapiens, UniProt Q99607 1-663). In short, it runs like this:
as §1

For assay [12], the target named is T8, ERF (Homo sapiens, UniProt P50548 1-548).
T8 sequence: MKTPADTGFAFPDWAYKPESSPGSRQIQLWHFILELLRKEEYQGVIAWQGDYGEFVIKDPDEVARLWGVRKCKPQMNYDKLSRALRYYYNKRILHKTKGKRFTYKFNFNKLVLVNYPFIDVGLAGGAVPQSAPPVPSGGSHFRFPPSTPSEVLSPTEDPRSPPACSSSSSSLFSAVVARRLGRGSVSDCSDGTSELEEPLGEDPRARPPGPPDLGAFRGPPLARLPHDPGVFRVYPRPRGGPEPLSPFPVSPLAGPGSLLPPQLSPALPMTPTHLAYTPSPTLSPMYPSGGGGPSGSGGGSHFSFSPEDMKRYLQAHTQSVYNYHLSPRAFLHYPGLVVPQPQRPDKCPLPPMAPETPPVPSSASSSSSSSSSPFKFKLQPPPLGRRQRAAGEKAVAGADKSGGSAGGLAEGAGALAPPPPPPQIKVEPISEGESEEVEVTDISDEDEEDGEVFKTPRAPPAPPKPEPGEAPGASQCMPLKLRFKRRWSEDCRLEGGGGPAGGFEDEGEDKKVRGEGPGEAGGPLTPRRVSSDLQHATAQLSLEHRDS
In short, it runs like this:
as §1

The target in assay [13] is T9, ETS2 (Homo sapiens, UniProt P15036 1-469).
T9 sequence: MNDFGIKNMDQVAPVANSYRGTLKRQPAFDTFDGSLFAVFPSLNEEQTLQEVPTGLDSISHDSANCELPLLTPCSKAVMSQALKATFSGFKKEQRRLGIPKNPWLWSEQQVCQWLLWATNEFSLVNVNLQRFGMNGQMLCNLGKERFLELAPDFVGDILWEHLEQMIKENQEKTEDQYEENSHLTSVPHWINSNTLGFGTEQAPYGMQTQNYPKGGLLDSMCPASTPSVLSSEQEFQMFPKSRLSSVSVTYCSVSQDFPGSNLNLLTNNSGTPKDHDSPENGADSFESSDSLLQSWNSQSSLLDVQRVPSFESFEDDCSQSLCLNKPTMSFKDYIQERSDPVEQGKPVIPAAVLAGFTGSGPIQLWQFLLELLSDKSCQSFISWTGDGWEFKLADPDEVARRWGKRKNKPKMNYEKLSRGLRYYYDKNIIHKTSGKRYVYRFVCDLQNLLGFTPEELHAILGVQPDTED
In short, it runs like this: as §1

The target in assay [14] is T10, SPDEF (Homo sapiens, UniProt O95238 1-335).
T10 sequence: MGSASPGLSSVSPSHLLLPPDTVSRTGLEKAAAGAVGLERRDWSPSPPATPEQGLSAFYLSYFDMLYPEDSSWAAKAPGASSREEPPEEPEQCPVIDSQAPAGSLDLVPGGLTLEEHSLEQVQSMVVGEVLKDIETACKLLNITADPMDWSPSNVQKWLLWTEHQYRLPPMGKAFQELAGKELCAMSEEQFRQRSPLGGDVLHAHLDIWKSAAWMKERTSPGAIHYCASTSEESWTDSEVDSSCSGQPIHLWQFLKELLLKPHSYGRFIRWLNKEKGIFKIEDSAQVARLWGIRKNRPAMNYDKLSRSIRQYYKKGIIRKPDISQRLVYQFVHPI
In short, it runs like this:
as §1

The target of assay [15] is T11, ELF5 (Homo sapiens, UniProt Q9UKW6-2 1-255).
T11 sequence: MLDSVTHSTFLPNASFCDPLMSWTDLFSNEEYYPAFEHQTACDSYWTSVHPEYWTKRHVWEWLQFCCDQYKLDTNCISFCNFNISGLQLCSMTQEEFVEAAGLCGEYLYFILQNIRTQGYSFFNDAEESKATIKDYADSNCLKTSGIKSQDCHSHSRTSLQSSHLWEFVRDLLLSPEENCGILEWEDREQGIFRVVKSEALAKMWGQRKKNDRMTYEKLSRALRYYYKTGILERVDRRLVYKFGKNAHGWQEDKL
In short, it runs like this:
as §1

The target of assay [16] is T12, ETV3 (Homo sapiens, UniProt P41162-2 1-143).
T12 sequence: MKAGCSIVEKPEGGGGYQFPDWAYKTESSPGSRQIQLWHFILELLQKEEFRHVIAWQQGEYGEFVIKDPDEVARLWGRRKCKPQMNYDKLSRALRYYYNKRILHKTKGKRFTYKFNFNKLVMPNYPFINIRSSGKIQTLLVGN
In short, it runs like this: as §1

Assay [17] addresses ETV6 (Homo sapiens, UniProt P41212 1-452). In short, it runs like this: as §1

Chain of ETV5 (P41161 whole entry): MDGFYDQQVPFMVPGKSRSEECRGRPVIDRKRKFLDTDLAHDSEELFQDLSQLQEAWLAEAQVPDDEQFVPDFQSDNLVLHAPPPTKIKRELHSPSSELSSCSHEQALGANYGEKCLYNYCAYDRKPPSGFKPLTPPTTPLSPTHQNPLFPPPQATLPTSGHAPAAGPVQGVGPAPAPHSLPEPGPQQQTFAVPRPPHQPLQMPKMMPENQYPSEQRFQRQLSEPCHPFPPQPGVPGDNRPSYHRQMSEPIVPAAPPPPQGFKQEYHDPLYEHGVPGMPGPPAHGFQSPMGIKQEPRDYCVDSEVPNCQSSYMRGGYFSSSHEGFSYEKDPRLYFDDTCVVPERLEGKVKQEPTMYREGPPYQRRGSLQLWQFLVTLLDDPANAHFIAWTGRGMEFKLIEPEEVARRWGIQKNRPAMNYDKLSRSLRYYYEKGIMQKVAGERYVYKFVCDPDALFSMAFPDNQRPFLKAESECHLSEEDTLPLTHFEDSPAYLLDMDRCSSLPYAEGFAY
Chain of ELF4 (Q99607 whole entry): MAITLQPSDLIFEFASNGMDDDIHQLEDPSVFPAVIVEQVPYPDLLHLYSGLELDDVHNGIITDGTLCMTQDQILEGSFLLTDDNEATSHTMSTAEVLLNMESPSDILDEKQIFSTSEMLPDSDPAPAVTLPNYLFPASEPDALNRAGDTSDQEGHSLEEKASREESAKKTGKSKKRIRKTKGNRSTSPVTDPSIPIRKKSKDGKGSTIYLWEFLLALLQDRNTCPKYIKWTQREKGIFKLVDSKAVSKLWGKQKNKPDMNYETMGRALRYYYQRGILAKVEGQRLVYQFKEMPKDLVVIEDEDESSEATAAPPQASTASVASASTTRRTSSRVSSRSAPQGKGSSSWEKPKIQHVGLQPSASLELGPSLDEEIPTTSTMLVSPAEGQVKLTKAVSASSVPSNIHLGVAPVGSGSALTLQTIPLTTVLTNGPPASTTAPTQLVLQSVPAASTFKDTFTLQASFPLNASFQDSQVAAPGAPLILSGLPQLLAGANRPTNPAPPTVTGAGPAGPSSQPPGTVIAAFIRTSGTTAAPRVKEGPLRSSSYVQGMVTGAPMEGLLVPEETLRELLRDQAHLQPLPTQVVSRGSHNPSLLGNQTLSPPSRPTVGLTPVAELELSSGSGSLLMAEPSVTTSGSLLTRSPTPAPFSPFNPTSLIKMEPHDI
Chain of SPIB (Q01892 whole entry): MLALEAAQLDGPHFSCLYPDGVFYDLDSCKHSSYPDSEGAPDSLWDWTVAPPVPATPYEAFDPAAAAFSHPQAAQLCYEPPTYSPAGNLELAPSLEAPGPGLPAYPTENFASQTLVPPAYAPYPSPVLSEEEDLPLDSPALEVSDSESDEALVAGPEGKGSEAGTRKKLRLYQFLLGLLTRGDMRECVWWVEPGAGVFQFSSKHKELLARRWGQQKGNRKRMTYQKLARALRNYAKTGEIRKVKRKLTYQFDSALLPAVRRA
Chain of ELF1 (P32519 whole entry): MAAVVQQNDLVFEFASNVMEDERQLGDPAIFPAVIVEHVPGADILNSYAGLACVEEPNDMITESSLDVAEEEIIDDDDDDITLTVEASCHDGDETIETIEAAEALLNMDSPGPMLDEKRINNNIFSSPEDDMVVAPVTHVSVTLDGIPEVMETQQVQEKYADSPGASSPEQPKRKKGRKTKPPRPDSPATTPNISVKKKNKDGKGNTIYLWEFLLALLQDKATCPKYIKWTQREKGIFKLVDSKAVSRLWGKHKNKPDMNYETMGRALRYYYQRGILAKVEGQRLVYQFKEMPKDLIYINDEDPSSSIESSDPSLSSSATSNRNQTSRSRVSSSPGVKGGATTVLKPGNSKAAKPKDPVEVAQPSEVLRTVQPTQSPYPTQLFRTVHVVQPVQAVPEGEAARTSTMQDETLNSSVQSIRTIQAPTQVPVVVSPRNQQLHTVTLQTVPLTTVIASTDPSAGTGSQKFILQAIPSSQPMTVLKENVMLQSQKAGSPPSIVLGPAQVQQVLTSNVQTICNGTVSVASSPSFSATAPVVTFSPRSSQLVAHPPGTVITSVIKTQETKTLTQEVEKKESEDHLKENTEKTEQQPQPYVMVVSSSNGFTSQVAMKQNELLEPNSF
Chain of ETV6 (P41212 whole entry): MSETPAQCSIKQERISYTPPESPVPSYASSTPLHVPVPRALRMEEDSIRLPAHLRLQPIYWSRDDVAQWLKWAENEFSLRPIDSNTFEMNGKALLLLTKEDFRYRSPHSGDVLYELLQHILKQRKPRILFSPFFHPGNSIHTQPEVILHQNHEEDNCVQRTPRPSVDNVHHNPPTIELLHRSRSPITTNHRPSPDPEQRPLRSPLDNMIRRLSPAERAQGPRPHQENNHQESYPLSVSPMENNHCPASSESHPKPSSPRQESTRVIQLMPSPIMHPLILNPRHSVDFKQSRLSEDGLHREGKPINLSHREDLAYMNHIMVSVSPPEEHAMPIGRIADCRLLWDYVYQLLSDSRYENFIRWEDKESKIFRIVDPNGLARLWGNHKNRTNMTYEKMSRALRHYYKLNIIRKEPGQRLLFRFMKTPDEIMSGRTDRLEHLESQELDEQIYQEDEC

In the case of AGCAAC, the binding signal in [1] is 1 fold enrichment (6-mer frequency, TF over GST control); in [2], 1.03 fold enrichment (6-mer frequency, TF over GST control); in assay [3] it was 1.06 fold enrichment (6-mer frequency, TF over GST control); in assay [4], 1.06 fold enrichment (6-mer frequency, TF over GST control); in assay [5], 1.08 fold enrichment (6-mer frequency, TF over GST control); in assay [6], 1.15 fold enrichment (6-mer frequency, TF over GST control). Further, the binding signal in [7] was 1.08 fold enrichment (6-mer frequency, TF over GST control); in [8], 1.08 fold enrichment (6-mer frequency, TF over GST control); in assay [9], 1.06 fold enrichment (6-mer frequency, TF over GST control); in assay [10], 1.11 fold enrichment (6-mer frequency, TF over GST control); in assay [11], 1.1 fold enrichment (6-mer frequency, TF over GST control); in assay [12], 1.11 fold enrichment (6-mer frequency, TF over GST control). For the same sequence, the binding signal in assay [13] is 1.11 fold enrichment (6-mer frequency, TF over GST control); in assay [14] it was 1.08 fold enrichment (6-mer frequency, TF over GST control); in assay [15], 1.07 fold enrichment (6-mer frequency, TF over GST control); in assay [16], 1.04 fold enrichment (6-mer frequency, TF over GST control); in assay [17] it was 1.06 fold enrichment (6-mer frequency, TF over GST control).
